Source: PubChem
This is a sample that favours compounds with a hit; in the whole collection about 7.7% have one here.
Sm TGR block – blocks Schistosoma mansoni thioredoxin glutathione reductase; purified TGR, DTNB reduction, TNB absorbance 405 nm; Potency, µM (doses to about 114 µM), for the others: at the top dose activity change, negative = inhibition, most hits filed as inhibitors; actives 3% (n = 360,000); AID 485364; further: potency means the concentration at half of the fitted maximal effect; nearly all actives have a fitted effect of over 60% in size
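TGR 20 nM + NADPH 100 uM (dispensed conc.), cpd preinc 15 min RT; start with NADPH (500 uM addition) then DTNB (15 mM addition). Kinetic TNB absorbance, 405 nm filter. Four-parameter Hill fit across titration.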
FMDV antiviral – foot and mouth disease virus antiviral activity; FMDV antiviral cell-based qHTS; actives 1.2% (n = 410,000); Potency, µM (series often up to 57.9 µM), without a hit: at the top dose activity change, negative = inhibition, hits mostly inhibitors; calls by dose curve; tested in HEK293T cells; further: read-out not given here; potency means the concentration at half of the fitted maximal effect; nearly all actives have a fitted effect of over 45% in size
Tb PYK inh – blocks Trypanosoma brucei pyruvate kinase; Q57TT1; TbPYK enzyme, Kinase-Glo Plus ATP luminescence, 45 min; Potency, µM (doses to about 76.8 µM), for inactives: at the top dose activity, negative = inhibition, most hits filed as inhibitors; actives 0.12% (n = 410,000); AID 624173; further: potency means the concentration at half of the fitted maximal effect; nearly all actives have a fitted effect of over 50% in size
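TbPYK + substrate in 50 mM TEA pH 7.2, 100 mM KCl, 10 mM MgCl2, 0.05% BSA, 0.01% Tween-20; cpd pinned; ADP 130 uM final; 45 min RT; Kinase-Glo Plus 10 min; luminescence endpoint.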
FBPA Giardia inh – blocks Giardia fructose-bisphosphate aldolase activity | A8B2U2 | purified Giardia FBPA | Potency, µM (doses to about 59.6 µM), inactives show top-dose activity, negative = inhibition, usual class: inhibitors | actives 0.71% (n = 290,000) | AID 2451; further: potency means the concentration at half of the fitted maximal effect; nearly all actives have a fitted effect of over 55% in size
Target sequence (A8B2U2 whole entry, looked up): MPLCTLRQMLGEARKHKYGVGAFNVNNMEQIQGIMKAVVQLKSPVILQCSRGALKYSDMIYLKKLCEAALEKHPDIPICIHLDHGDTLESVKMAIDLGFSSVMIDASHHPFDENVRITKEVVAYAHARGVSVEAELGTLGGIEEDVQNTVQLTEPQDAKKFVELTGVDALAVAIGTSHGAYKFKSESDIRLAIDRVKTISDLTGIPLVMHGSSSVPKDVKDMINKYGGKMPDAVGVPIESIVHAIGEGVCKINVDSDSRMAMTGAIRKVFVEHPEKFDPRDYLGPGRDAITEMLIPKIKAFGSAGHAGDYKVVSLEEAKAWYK
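40 nM FBPA preincubated 10 min at RT with compound (up to 57.5 uM final), then substrate plus GAPDH/TPI/NAD/arsenate coupling and diaphorase/resazurin added. Fluorescence read after 20 min at RT, 525/598 nm.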
HCMV inh – blocks human cytomegalovirus replication. HFF cells, HCMV-luciferase reporter, 72 h; active compounds read low. activity change, negative = inhibition, % at 57.5 µM. actives 4.5% (n = 410,000); in the data active means activity change below about -60%; inconclusive means no clear call, values can overlap the other calls; inactive means above about -39%
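Luciferase read-out from HCMV-luciferase-infected HFFs (MOI 1 PFU/cell) 72 h post infection at 37C; compounds added after 16 h cell attachment; activity normalized between buffer-only basal and Salinomycin (10uM) inhibitor controls.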
RE007 growth inh – less growth of the S. pombe RE007 Vpr strain; S. pombe RE007 Vpr strain, BacTiter-Glo ATP luminescence, 24 h; Potency, µM (series often up to 92.2 µM), without a hit: top-dose activity change, negative = less growth, actives largely listed as inhibitors; actives 0.21% (n = 360,000); AID 651644; active means well fitted falling curve with a large enough effect; inconclusive means small, poorly fitted or top-dose-only effect; inactive means no such curve, though single readings can be large or run the other way; further: potency means the concentration at half of the fitted maximal effect; nearly all actives have a fitted effect of over 50% in size
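Fission yeast strain RE007, carrying one chromosomally integrated HIV-1 vpr copy, was seeded at OD 0.01 in PMG+AL medium with 23 nL pinned compound. After 24 h at 30 °C and 99% humidity, viability was read by BacTiter-Glo luminescence.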
* = called active by the depositor; ? = inconclusive; nt = no result given; [ ] = another dose, or the depositor's remark. Unless noted, the call rests on the fitted dose curve; in most records, active means well fitted curve in the direction sought with a large enough effect; inconclusive means small, poorly fitted or top-dose-only effect, or another doubt; inactive means no such curve, though single readings can be large; an effect the other way counts as inactive or inconclusive. On the % scale 0 is the no-effect control and ±100 the full control effect.

SMILES | Sm TGR block | FMDV antiviral | Tb PYK inh | FBPA Giardia inh | HCMV inh | RE007 growth inh
COc1ccc(OC)c2sc(N(Cc3cccnc3)C(C)=O)nc12 | 2% | 3% | 0%[15.4 µM] | nt | 0 | nt
CC(C)[C@@H](C)/C=C/[C@@H](C)[C@H]1CC[C@@H]2[C@]1(C)CCC1[C@]23C=C[C@]2(C[C@@H](O)CC[C@]12C)N(c1cnccn1)O3 (stereo not given in full) | nt | nt | nt | nt | -20 | nt
COC(=O)c1ccc(COc2ccccc2/C=C(\C#N)C(=O)Nc2c(C)cccc2C)cc1 | 6% | 11µM* | 8% | -1% | -25 | -3%
C/C(Cl)=C\Cn1c(O)c(N=NC(N)=S)c2cc(Br)ccc21 | 0% | ? | -9% | ? | -109* | 0%
Cc1ccccc1Cc1c(C)nc2c(C(=O)NCc3ccco3)cnn2c1C | 22µM* | ? | -11% | 11% | 9 | 3%
NS(=O)(=O)c1ccc(NC(=S)NNC(=O)c2ccc(Br)o2)cc1 | ? | 0% | -24% | nt | -8 | 10%
c1cncc(CNc2ncncc2-c2ccc3c(c2)OCO3)c1 | nt | 5% | nt | -8% | nt | nt
Cc1ccc(NS(=O)(=O)c2ccc3[nH]c4c(c3c2)CCCCCC4)cc1Cl | 0% | 0% | -7% | nt | -83* | nt
Nc1ccc2c(c1)C(=NO)c1cc([N+](=O)[O-])ccc1-2 | nt | -19% | 4% | nt | -85* | 3%
Cc1ccc(-n2ncc3c(Nc4ccc5c(c4)OCCO5)ncnc32)cc1Cl | -2% | -23% | 3% | nt | -24 | nt
Cc1cc(CNC(=O)CC2C(=O)NCCN2Cc2ccccc2C(F)(F)F)on1 (stereo not given) | 35µM* | -14% | -1% | -23% | -32 | 4%
CC1(C)Cc2c(ccc3ccccc23)C(c2cc3ccccc3oc2=O)=N1 | 11% | -11% | nt | 3% | -25 | 1%[3.69 µM]
CCN1CCC(Nc2ccnc3cc(Cl)ccc23)CC1 | 6% | -2% | -5% | 3% | -90* | -19%
CCNC(=S)NNC(=O)c1cccn(Cc2ccc(Cl)cc2Cl)c1=O | -2% | ? | ? | 2% | -13 | -2%
COC(=O)C(CCSC)NC(=O)C1CCN(c2ncnc3c2nc2n3CCCCC2)CC1 (stereo not given) | 1% | 16% | 0% | nt | -100* | nt
CCOc1cc(CN2CCSCC2)ccc1O | 40µM* | 18% | -11% | -11% | -17 | 10%
Cc1c2cnn(-c3ccccc3)c(=O)c2c(C)n1CC(=O)NCc1ccccc1 | -17% | -19% | -2% | nt | -5 | nt
Cc1ccc(/C=C2\Oc3c(ccc(O)c3CN3CCN(C)CC3)C2=O)cc1 | -17% | 7% | 8% | -5% | -12 | -9%
COc1cc(CNc2ccc(N3CCCC3)cc2)ccc1OCc1ccccc1F | ? | -4% | -34% | 4% | nt | -8%
COc1ccc(OC)c(NC(=O)c2cc3c(n(-c4ccc(Cl)cc4)c2=O)CC(C)(C)CC3=O)c1 | 8% | 5% | 1% | nt | 11 | nt
CCOc1ccc(/C=C/c2nc(C#N)c(NC(C)c3ccccc3)o2)cc1 (stereo not given) | -5% | -10% | 0% | nt | ? | nt
CCOc1cc(CNCCSc2nnnn2C)ccc1OCc1ccc(Cl)cc1Cl | 1% | ? | -1% | nt | -99* | nt
CCOc1ccc(C(=O)NC(=S)Nc2cccnc2)cc1[N+](=O)[O-] | ? | 32% | -26% | -7% | -19 | 3%
O=C(NCc1ccccc1Cl)c1ccc(NC(=O)N2CCSc3ccccc32)cc1 | 2% | -2% | 2% | nt | -19 | nt
O=C(COc1ccc(Cl)cc1Cl)N/N=C1\CCCc2ccccc21 | 9% | -2% | 2% | 5% | -28 | -4%
C=C1C(=O)C2=CC1CCC(=O)C1(C)CCC(OC(C)=O)C(C)(C)C1CC2O (stereo not given) | nt | 7.9µM* | 6% | nt | -99* | -11%
COc1ccc(CNS(=O)(=O)c2ccc(-c3ccc(=O)[nH]n3)o2)cc1 | 89µM* | -8% | -1% | nt | -40 | 14%
CCOc1ccc(NC(=O)CN(C)C(=O)CCc2ccccc2Cl)cc1OCC | ? | ? | 2% | nt | -80* | 10%
